Assay outcomes as filed in PubChem.
RTF Ca sens inh: cardiac RTF calcium desensitization | P19429+P45379 | inhibition, % at 7.15 µM | IANBD-labeled cardiac RTF, Ca2+ fluorescence | actives 0.12% (n = 340,000);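 active = inhibition above the mean inhibition of all tested compounds plus 3 SD, cut at about 17% in these data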;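 note: assay run at fixed EC70 calcium of 1.6 mM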
RTF Ca sens act: cardiac RTF calcium sensitization; activation, % at 7.2 µM; AID 493008; actives 0.24% (n = 340,000); P19429+P45379; IANBD-labeled TnC RTF fluorescence at EC20 calcium; 0% EC20 calcium, 100% full calcium;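 active = activation above the mean over all tested compounds plus 3 SD, cut at about 30% in these data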;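 note: rise in fluorescence read as greater calcium sensitivity of cardiac thin filaments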
CRFR2-BP antag: blocks CRF-induced signaling of the CRF-BP/CRF-R2 complex; HEK293 CRF-R2/CRF-BP, CRF-induced calcium fluorescence; inhibition, % at 11.8 µM; actives 0.59% (n = 350,000); AID 588475;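 active = inhibition of the ligand-induced calcium signal above about 50% at the single tested concentration, limit read from the data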
CRFBP-R2 agonist: CRF-BP/CRF-R2 complex agonism; HEK293 CRF-R2/CRF-BP, calcium dye fluorescence (FLIPR); percent of saturating CRF peptide response; activation, % at 13.2 µM; actives 0.46% (n = 350,000);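 active = activation of at least 50%, plus an integration ratio under a set limit after plate pattern correction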;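 note: plate controls were neutral control wells without compound for no effect and CRF at EC100 for full effect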
IDE cell inh: inhibitors of human insulin-degrading enzyme in cells. P14735. HEK cells, FAbetaB cleavage, fluorescence polarization. inhibition, % at 5.59 µM. actives 0.41% (n = 320,000). AID 434962;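 active = percent inhibition above the average of all tested compounds plus 3 SD, set per screening campaign, cut at about 16% in these data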;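 note: IDE supplied by intact live HEK cells; FP after avidin binding of uncleaved biotin substrate so inhibition keeps polarization high; 0% = DMSO wells and 100% = 60 µM reference IDE inhibitor Ii1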
Target sequence (P14735 whole entry, looked up): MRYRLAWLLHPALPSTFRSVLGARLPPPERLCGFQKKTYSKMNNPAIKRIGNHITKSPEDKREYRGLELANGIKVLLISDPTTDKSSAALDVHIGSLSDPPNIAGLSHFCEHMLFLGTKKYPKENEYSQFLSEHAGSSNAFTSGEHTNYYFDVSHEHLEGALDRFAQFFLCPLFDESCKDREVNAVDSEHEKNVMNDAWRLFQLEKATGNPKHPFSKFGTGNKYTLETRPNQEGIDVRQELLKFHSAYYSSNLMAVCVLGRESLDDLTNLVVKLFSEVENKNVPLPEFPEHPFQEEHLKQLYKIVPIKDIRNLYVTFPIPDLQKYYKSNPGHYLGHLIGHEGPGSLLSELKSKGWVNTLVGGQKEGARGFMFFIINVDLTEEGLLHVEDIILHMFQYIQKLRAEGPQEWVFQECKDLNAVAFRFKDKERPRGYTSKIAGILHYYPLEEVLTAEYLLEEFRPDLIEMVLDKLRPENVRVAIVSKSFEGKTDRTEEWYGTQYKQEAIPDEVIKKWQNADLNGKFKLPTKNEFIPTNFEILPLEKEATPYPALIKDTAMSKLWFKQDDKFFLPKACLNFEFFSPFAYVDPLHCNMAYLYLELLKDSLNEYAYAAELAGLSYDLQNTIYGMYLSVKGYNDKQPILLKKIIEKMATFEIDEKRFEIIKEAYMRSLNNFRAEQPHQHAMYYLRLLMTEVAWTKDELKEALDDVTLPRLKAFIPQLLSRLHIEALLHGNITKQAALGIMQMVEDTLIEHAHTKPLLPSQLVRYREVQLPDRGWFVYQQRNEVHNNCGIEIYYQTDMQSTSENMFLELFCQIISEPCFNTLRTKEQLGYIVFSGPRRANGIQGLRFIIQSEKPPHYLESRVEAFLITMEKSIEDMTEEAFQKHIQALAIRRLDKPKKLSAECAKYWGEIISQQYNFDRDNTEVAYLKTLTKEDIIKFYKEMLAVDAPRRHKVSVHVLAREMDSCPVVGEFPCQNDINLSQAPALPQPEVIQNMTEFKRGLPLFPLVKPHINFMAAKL
IDE cell activ: boosts human insulin-degrading enzyme activity in HEK cells; AID 493087; activation, % at 5.96 µM; FAbeta-B cleavage, fluorescence polarization; 0% vehicle, 100% cell-free pure enzyme wells; P14735; actives 0.073% (n = 340,000);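 active = activation above the mean of all tested compounds plus 3 SD, set per screening campaign, cut at about 17% in these data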
IDE cell inh cf: confirmation of human insulin-degrading enzyme inhibitors in cells | shares compounds with IDE cell inh | HEK cells, FAbetaB cleavage, fluorescence polarization | inhibition, % at 5.59 µM | actives 51% (n = 1,200) | AID 435028;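 active = mean inhibition across triplicate wells above the cutoff set by the earlier primary insulin-degrading enzyme screen, cut at about 16% in these data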;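 note: 0% = DMSO wells and 100% = 60 µM reference IDE inhibitor Ii1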
HEK293 tox: kills HEK cells in IDE inhibitor counter-screen | shares compounds with IDE cell inh | HEK293 cytotoxicity, ATP luminescence | inhibition, % at 5.59 µM | actives 28% (n = 1,200) | AID 449730; in the data active = inhibition above about 22%;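 note: 0% = vehicle wells and 100% = reference cytotoxic drug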
* marks the source's active call; other numbers are inactive results; x = not tested or not shown. In the library only some 1.5% were active in any assay of this set; here they are far more common.

SMILES	RTF Ca sens inh	RTF Ca sens act	CRFR2-BP antag	CRFBP-R2 agonist	IDE cell inh	IDE cell activ	IDE cell inh cf	HEK293 tox
COc1ccccc1CN(C)C(=O)C(NC(=O)Cc1cccc2ccccc12)C(C)C (centres undefined)	-11.6	-3.1	-30.4	-0.9	-0.1	0.2	x	x
O=C(O)c1ccccc1Nc1cc(Cl)c2nonc2c1[N+](=O)[O-]	-1.8	5.3	-12.4	-1.3	-0.9	3.1	x	x
Cc1nc2ccc(NC(=S)NC3CCCCC3)cc2nc1C	-5.7	-2.3	13.8	-0.3	21.1*	-4.5	6.5	16.0
O=C(NNC(=O)c1cccc2ccccc12)c1ccc(-c2ccccc2)cc1	-2.1	1.1	-0.8	1.2	17.8*	-7.7	3.1	46.8*
CN1CCN(C2=C(Cl)C(=O)C(c3cnc(N4CCCCC4)s3)=C(Cl)C2=O)CC1	-10.3	0.5	-17.2	0.5	22.6*	2.7	-3.2	119.4*
O=C(N/N=C/c1ccc(OC(=O)c2ccco2)cc1)c1ccc[n+]([O-])c1	3.9	-2.1	7.7	0.6	-1.3	5.7	x	x
O=C(c1c(O)c2ccccc2oc1=O)C1CCCCC1	3.2	2.4	4.0	0.8	1.5	-1.3	x	x
Cn1c(/C(C#N)=C/c2ccc(-c3ccc(S(N)(=O)=O)cc3)o2)nc2ccccc21	-17.9	44.8*	-31.2	17.9	26.1*	-7.4	47.1*	46.0*
CC(=O)Nc1ccc2c(=O)n(-c3ccccc3)sc2c1	x	x	-4.1	6.7	x	x	x	x
O=C1NC[C@@H](c2ccccc2)OC(=O)[C@H](Cc2ccc(F)cc2)C/C=C\C[C@@H]1CC(=O)N(CCO)Cc1ccccc1	1.5	7.8	3.5	-1.0	-5.8	6.6	x	x
COC(=O)c1sc(N)c(C(=O)OC)c1CSc1nnc(-c2ccccc2Cl)n1C	-11.8	-3.9	-24.7	-3.8	16.2*	-3.6	4.7	10.0
O=c1c2cc(F)ccc2sn1-c1ccccc1	8.7	0.8	33.1	24.8	60.0*	-25.1	32.6*	82.8*
CN(C)c1ccc(/C=C(\C#N)C(=O)OCC(=O)N(C)C2CCS(=O)(=O)C2)cc1 (centres undefined)	-12.8	5.1	-15.0	22.2	16.5*	-7.7	13.1	4.1
COc1ccc(CCNC(=O)C(CCC(N)=O)NS(=O)(=O)c2ccc(Cl)cc2)cc1OC (centres undefined)	-2.9	-1.2	5.8	1.1	0.3	6.2	x	x
O=c1c2ccccc2sn1-c1ccccc1	-9.3	-5.7	7.6	9.1	64.5*	-19.6	32.0*	97.7*
CCOc1ccc(NC(=O)COC(=O)CCN2C(=O)C3CC=CCC3C2=O)cc1OCC (centres undefined)	-13.4	16.8	4.8	0.5	2.1	3.1	x	x
CC(C)(C)C(=O)Nc1cc(NC(=O)C(C)(C)C)cc(C(=O)NNC(=O)c2ccncc2)c1	0.0	-6.4	-4.1	-2.6	-0.3	1.4	x	x
CCc1cc(C(=O)NNC(=S)NC2CCCCC2)cs1	-1.9	-5.9	-9.6	1.3	-4.5	-3.5	x	x
Cc1ccc(N2CCN(CCc3nc4cc(NC(=O)c5ccco5)ccc4n3C)CC2)cc1	-7.9	4.5	6.7	-0.4	19.4*	-1.5	7.7	21.1
Cc1ccc(S(=O)(=O)Oc2ccc(/C=N/N=C3/NC(=O)C(CC(=O)O)S3)cc2)cc1[N+](=O)[O-] (centres undefined)	-7.6	2.4	-5.8	0.3	8.6	3.4	x	x
Cc1cc(=O)[nH]c(SCC(=O)NCC2CCCCC2)c1C#N	-5.5	2.9	1.0	0.2	-3.5	3.2	x	x
O=C(c1cc([N+](=O)[O-])ccc1N1CCOCC1)N1CCCCC1	6.0	2.0	-0.2	-2.2	-4.4	1.2	x	x
CCCCCCN1C[C@H](n2cc(C3CC3)nn2)[C@@H](O)C[C@@H]1c1ccc(OC)cc1	x	x	-3.0	-0.4	x	x	x	x
CCc1cc(C(=O)NNC(=S)NC(C)c2ccccc2)cs1 (centres undefined)	-0.8	3.7	-13.2	-5.4	18.7*	-5.2	6.9	15.1
Cc1cc(C)c[n+](C(C)C(=O)c2ccc(-c3ccccc3)cc2)c1 (centres undefined)	-13.0	2.3	49.7	-1.3	17.2*	-25.1	12.8	70.5*
SMILES	RTF Ca sens inh	RTF Ca sens act	CRFR2-BP antag	CRFBP-R2 agonist	IDE cell inh	IDE cell activ	IDE cell inh cf	HEK293 tox
OC(CN1CCN(c2ccc(C(F)(F)F)cn2)CC1)c1ccccc1 (centres undefined)	1.5	6.8	-9.7	0.0	19.7*	-11.0	10.8	20.4
CC1(S(=O)(=O)O)CC(=O)c2ccccc2C1=O (centres undefined)	-33.5	3.2	-36.7	1.2	43.0*	-8.8	116.0*	28.9*
O=C(N/N=C\c1c(O)ccc2ccccc12)c1ccc(Cn2cccn2)o1	-5.6	2.2	-43.8	32.5	41.9*	-51.5	62.9*	67.7*
O=C(CC1SC(=O)N(c2ccccc2)C1=O)Nc1ccccc1 (centres undefined)	-8.5	4.1	-20.3	4.6	-3.5	-9.7	x	x
O=C(O)c1cccc(-c2ccc(/C=N/Nc3ccc([N+](=O)[O-])cc3)o2)c1	-43.0	16.1	-139.8	165.8*	17.7*	-10.1	22.2*	10.2
O=C(c1cccc(NS(=O)(=O)c2cccc(C(F)(F)F)c2)c1)N1CCOCC1	-2.6	-2.0	-12.1	0.9	-4.7	-3.2	x	x
O=C1c2cccc3cccc(c23)C(=O)N1c1nccs1	-5.0	-7.0	21.4	-2.5	7.6	-2.0	x	x
Cc1ccc2nc(/C(C#N)=C\c3ccc(N4CCOCC4)o3)[nH]c2c1	-132.7	151.9*	14.4	7.3	48.5*	-138.6	25.9*	26.6*
CC(=O)c1ccc(N2CCN(C(=O)/C=C/c3ccc(S(=O)(=O)NCc4ccco4)cc3)CC2)cc1	-7.3	-3.6	-2.8	0.0	21.0*	-13.6	0.3	48.9*
CCCCCC(=O)N1C[C@H](n2cc(C3CC3)nn2)[C@@H](O)C[C@@H]1c1ccccc1	x	x	-14.3	2.5	x	x	x	x
O=C(NCc1ccccn1)c1c(-c2ccccc2)sc2ccccc12	-16.5	-2.9	6.9	-2.6	1.1	-2.1	x	x
CN(C)S(=O)(=O)c1cccc(NC(=O)CCc2nc3sc4c(c3c(=O)[nH]2)CCCC4)c1	-2.1	-3.7	4.8	-0.5	22.3*	-16.6	14.3	24.5*
CC(NC(=O)c1ccco1)c1nc(-c2ccccc2)no1 (centres undefined)	3.2	-5.2	11.1	-2.5	1.8	-0.1	x	x
COC(=O)Cn1c(=NC(=O)c2cc(OC)cc(OC)c2)sc2cc(OC)ccc21	-10.3	2.0	-11.1	-0.7	16.1*	-11.4	5.9	12.9
CSc1nnc(N2C(=O)C(O)=C(C(=O)c3ccco3)C2c2cccc(Cl)c2)s1 (centres undefined)	-10.6	9.5	-20.8	23.0	28.9*	-6.2	6.7	7.2
CCc1cccc2cc3c(N)c(C(=O)Nc4ccc(S(=O)(=O)N5CCCC5)cc4)sc3nc12	-61.2	21.7	-150.9	63.1*	25.4*	-10.6	17.9*	30.8*
O=S(=O)(c1cccc(NC(=S)N2CCN(c3ccccc3)CC2)c1)C(F)F	0.4	7.2	-31.8	-1.4	19.1*	-20.8	3.6	7.2
